HTT-AS promoter: activators of huntingtin-antisense promoter activity | HEK293 HTT-AS promoter firefly luciferase reporter, 24 h; response scale: percent change from vehicle, -100% = no light | Potency, µM (titrated, usually from 57.5 µM), without a hit: top-dose activity change, positive = activation, usual class: activators | actives 0.24% (n = 48,000) | AID 1508624; also: potency is read from the fitted curve at half-maximal effect; nearly all actives have a fitted effect of over 55% in size
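Luminescence was read after Dual-Glo reagent and a 10 min room-temperature incubation. Values were normalized to vehicle (0% activity) and zero RLU (-100% activity). Reporter HEK293 cells had been exposed to compounds (up to 57.5 uM final) for 24 h.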
HTT prom inh: inhibits huntingtin promoter activity. actives 0.93% (n = 48,000). Potency, µM (titrated, usually from 57.5 µM), inactives show top-dose activity change, negative = inhibition, usual class: inhibitors. HEK293 HTT promoter firefly luciferase reporter, 24 h; also: potency is read from the fitted curve at half-maximal effect; nearly all actives have a fitted effect of over 50% in size
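Firefly luciferase readout (Dual-Glo, 10 min RT) after 24 h, 37 °C compound exposure (final up to 57.5 uM) of HEK293 reporter cells cultured 24 h beforehand; PTC124 at 50 uM final as control inhibitor; activity scaled vehicle 0%, zero RLU -100%.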
p53null 39C kill: kills p53 null cells at the nonpermissive temperature; H1299 p53-null (neo) cells, 39C, ATPlite viability, 24 h; Potency, µM (highest dose often 46.1 µM), for inactives: at the highest dose activity, negative = cell killing, hits mostly cytotoxic; actives 0.97% (n = 55,000); AID 904;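 also: potency is read from the fitted curve at half-maximal effect; 0% = DMSO only and -100% = full killing by 100 µM tamoxifen; nearly all actives have a fitted effect of over 50% in size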
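Concentration-response (up to 46 uM) was run for 24 h at the nonpermissive 39C on H1299-p53A138V or H1299-neo cells. ATP content was measured with ATPlite luminescence. AC50 values were Hill-modeled after normalizing between DMSO and 100 uM tamoxifen killing.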
p53null 32C kill: kills p53 null cells at the permissive temperature | H1299-neo p53 null cells, ATP luminescence, 24 h, 32C | Potency, µM (top dose mostly 46.1 µM), for inactives: at the top dose activity change, negative = cytotoxicity, actives largely listed as cytotoxic | actives 0.62% (n = 55,000) | AID 903;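 also: potency is read from the fitted curve at half-maximal effect; 0% = DMSO only and -100% = full killing by 100 µM tamoxifen; nearly all actives have a fitted effect of over 55% in size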
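We seeded p53-null H1299-neo cells, incubated them overnight at 37C, and added compounds across a range up to 46 uM. After 24 hours at 32C, ATP reagent was applied for 20 min at room temperature and luminescence recorded.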
GPR32 ag: agonists of human resolvin D1 receptor DRV1 (GPR32); O75388; CHO-K1 GPR32 beta-arrestin PathHunter luminescence, 90 min; zero percent set by DMSO-only wells; activation, % at 76.9 µM; actives 2.5% (n = 48,000);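 active = activation of at least 60% and not above a set upper limit, about 1 call in 100 departs from these limits; inconclusive = activation of 40% to 60%, or above that upper limit; inactive = activation under 40%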; also: 0% is about no effect
Target sequence (O75388 whole entry, looked up): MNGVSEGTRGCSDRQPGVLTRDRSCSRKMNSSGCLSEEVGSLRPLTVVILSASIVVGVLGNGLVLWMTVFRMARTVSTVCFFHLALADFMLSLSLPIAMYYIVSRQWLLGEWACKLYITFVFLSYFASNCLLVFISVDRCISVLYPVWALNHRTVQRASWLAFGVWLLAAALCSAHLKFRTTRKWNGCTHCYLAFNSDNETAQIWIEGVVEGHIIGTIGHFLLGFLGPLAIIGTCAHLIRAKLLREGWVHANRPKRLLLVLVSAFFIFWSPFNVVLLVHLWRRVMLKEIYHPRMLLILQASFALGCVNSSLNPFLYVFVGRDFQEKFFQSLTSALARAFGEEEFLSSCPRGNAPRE
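Agonism was scored as beta-arrestin recruitment to ProLink-fused GPR32 in stably transfected CHO-K1 cells, giving a chemiluminescent beta-Gal signal; compounds were incubated 90 min at 37 °C.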
* hit, by the source's call; ? = inconclusive; / = no result given; ! = a repeat was not active; [ ] = dose if it differs, or a comment. Shown are actives, neighbours in structure and some others; about 3.9% of the full set was active somewhere. Unless noted, calls follow the shape of the dose curve; as a rule, active = well fitted curve in the direction sought with a large enough effect; inconclusive = small, poorly fitted or top-dose-only effect, or another doubt; inactive = no such curve, though single readings can be large; an effect the other way counts as inactive or inconclusive.

SMILES | HTT-AS promoter | HTT prom inh | p53null 39C kill | p53null 32C kill | GPR32 ag
COc1ccc(NCc2cccn2-c2nnc(N3CCCCC3)s2)cc1OC | -54.4% | 7.94µM* | -12.5% | -5.9% | 83.8*
Cc1ccc(S(=O)(=O)Nc2cc(Cl)ccc2C(=O)Nc2nc(-c3ccccc3)cs2)cc1 | -16.0% | ? | / | / | /
C[C@@H](c1ncncc1F)C(O)(Cn1cncn1)c1ccc(F)cc1F (some centres not stated) | -3.7% | 6.0% | / | / | 7.2
CCN(CCCNC(=O)CSc1cc(=O)n(CC)c2ccccc12)c1cccc(C)c1 | -25.6% | ? | 37.0% | 0.4% | 74.8*
Cc1csc2nc(-c3cccc(NC(=O)c4ccccc4F)c3)cn12 | 17.5% | 21.7% | 11.2µM* | ? | 17.0
NNCCc1ccccc1 | 3.98µM*! | -7.1% | / | / | ?
COc1ccc(OC)c(S(=O)(=O)N2CCC(n3c(C)nc4cccnc43)CC2)c1 | / | / | ? | -3.3% | 64.7*
Cc1ccc(N(CC(=O)N2CCN(c3cccc(Cl)c3)CC2)S(=O)(=O)c2c(C)noc2C)cc1 | -30.0% | ? | 8.8% | 12.1% | -12.7
Cc1ccc(Cn2c(C(=O)O)c(CNCc3cccs3)c3ccc(C)cc32)cc1 | -32.5% | ? | -23.3% | -12.8% | 110.5*
COc1cc(NC(=O)c2c(C)nn(-c3ccc(F)cc3)c2-n2cccc2)cc(OC)c1 | -1.4% | -20.2% | -6.2% | 3.9% | 103.1*
O=C(NCC1CCCO1)c1c[nH]c2ccc(S(=O)(=O)Nc3ccc(F)cc3F)cc2c1=O (configuration not stated) | 6.7% | 21.7% | -4.7% | 2.0% | -1.2
Cc1nc2cc(-c3ccccc3)nn2c(C)c1CCC(=O)Nc1ccc(F)cc1F | -79.2% | ? | -0.9% | 3.0% | 27.2
CCN(CC)CCOc1ccc(/C(=C(\Cl)c2ccccc2)c2ccccc2)cc1 | -24.2% | -21.1% | / | / | 91.0*
CC1CCN(c2nc3ccc(C(=O)NCc4ccccc4)cc3s2)CC1 | -76.2% | 0.112µM* | -7.7% | -0.1% | 7.7
Cc1cc(N2CCCCC2)nc2ccc(NC(=O)/C=C/c3ccccc3Cl)cc12 | -16.0% | -28.1% | 3.0% | -2.2% | -22.8
OC[C@H]1O[C@@H](Oc2ccc(O)cc2)[C@H](O)[C@@H](O)[C@H]1O | -10.0% | -5.7% | / | / | /
Cc1nn(-c2ccc(F)cc2)c(-n2cccc2)c1C(=O)NCCCN1CCN(c2ccccc2F)CC1 | -30.9% | ? | -1.2% | -4.2% | 109.6*
CC(C)c1onc(-c2c(Cl)cccc2Cl)c1COc1ccc(C=Cc2cccc(C(=O)O)c2)c(Cl)c1 | ? | 23.0% | / | / | /
Cc1cccc(C)c1N1CC(c2nc3ccccc3n2CC(=O)OC(C)C)CC1=O (configuration not stated) | -25.2% | -22.3% | -31.2% | -4.4% | -8.5
CCOc1ccc(-n2c(SCC(=O)N3CCCCCC3)nc3c([nH]c4ccccc43)c2=O)cc1 | -10.5% | -4.3% | 32.1% | -5.9% | -3.0
COc1cccc(-c2cn3ncsc3n2)c1 | 2.51µM* | 57.7% | ? | ? | 1.8
Nc1ccccc1N1CCN(C(=O)c2ccccc2)CC1 | / | / | -3.6% | 1.6% | /
CCOC(=O)c1[nH]c2ccccc2c1NC(=O)c1cc(Cl)ccc1Cl | -22.3% | -23.5% | ? | -28.0% | 42.6
COc1ccc(/C=C/C(=O)Nc2ccc(C)cc2)cc1 | ? | -13.3%[11.5 µM] | -28.6% | -22.5% | -9.4
Cc1ccc(CN(C(=O)COc2ccc(C(C)C)cc2)C2CCS(=O)(=O)C2)o1 (configuration not stated) | -16.5% | ? | -3.5% | -3.3% | 61.2*
SMILES | HTT-AS promoter | HTT prom inh | p53null 39C kill | p53null 32C kill | GPR32 ag
O=C(CCCCn1c(=O)[nH]c2ccsc2c1=O)N1CCN(c2cccc(Cl)c2)CC1 | -35.6% | ? | 8.9% | 28.0% | 71.9*
CCc1ccccc1N1CC(c2nc3ccccc3n2CCC2CCCCC2)CC1=O (configuration not stated) | -74.2% | ? | 15.8µM* | ? | 33.5
COc1ccc(-c2ccc3c(N)c(C(=O)NCc4ccc(C)cc4)sc3n2)cc1 | -13.5% | -5.1% | 3.3% | 9.4% | -10.0
CCCn1ccc2c(OCC(=O)NCc3ccc(C)cc3)cccc2c1=O | -5.1% | 0.0% | -12.0% | 10.5% | ?
O=C(CSc1cn(CCNC(=O)c2cccc(C(F)(F)F)c2)c2ccccc12)Nc1ccc2c(c1)OCCO2 | -47.2% | ? | / | / | 111.8*
O=C(CN1CCN(Cc2ccc(F)cc2Cl)C1=O)NCCc1ccc(Cl)cc1 | -5.1% | -11.3% | -13.6% | 2.7% | 43.7
CCOC(=O)c1ccccc1NC(=O)CSc1cc(C)[nH]c(=O)n1 | -9.3% | -3.7% | -10.1% | -3.1% | -5.0
Cc1ccc(-n2[nH]c(C)c(N=Nc3cccc(-c4cccc(C(=O)O)c4)c3O)c2=O)cc1C | -33.2% | 1.1% | / | / | 29.6
CCc1ccc(NC(=O)CN(c2cc(C)cc(C)c2)S(=O)(=O)c2c(C)[nH]c(=O)[nH]c2=O)cc1 | -11.8% | -16.0%[11.5 µM] | -14.3% | 0.8% | 76.5*
CCCn1ccc2c(OCC(=O)Nc3ccc(OC)c(OC)c3)cccc2c1=O | -40.6% | -15.8% | 26.7% | -3.9% | 85.6*
Cc1cccc(-n2c(C)cc(C(=O)C(=O)Nc3ccccc3F)c2C)c1C | -20.3% | 8.91µM* | 12.9% | -10.0% | -3.0
CCN1CCN(c2cc(C)c3cc(NC(=O)c4cccc(Cl)c4)ccc3n2)CC1 | 28.5% | 35.3% | 22.4µM* | -4.8% | -16.6
N=C1SC(=Cc2ccc(-c3ccc4c(c3)C(=O)NC4=O)o2)C(=O)N1c1ccc(Br)cc1 | 2.0% | 10.7% | / | / | /
Cc1ccc(-n2ncc3c(NCC(C)C)ncnc32)c(C)c1 | 17.2% | -9.1% | 22.9% | -17.5% | 62.3*
O=C(Nc1ccc(Br)cc1)C1CCCN1S(=O)(=O)c1ccc(F)cc1 (configuration not stated) | -42.1% | 35.5µM* | 5.1% | 0.9% | -4.4
CCN1CCN(c2cc(C)c3cc(NC(=O)/C=C/c4cccc(OC)c4OC)ccc3n2)CC1 | -9.9% | -13.6% | ? | -17.5% | -14.7
c1ccc2c(-c3cnn4cc(-c5ccc(N6CCNCC6)cc5)cnc34)ccnc2c1 | ? | -6.0% | / | / | /
CCc1ccc2nc(N3CCC(C(=O)NCCC(C)C)CC3)sc2c1 | -15.4% | -26.9% | 6.31µM* | ? | -2.8
NC(=O)C1CCN(C(=O)c2ccc(NC(=O)c3nsc4ccccc34)cc2)CC1 | ? | -26.6% | 2.82µM* | 2.51µM* | 2.0
